Read-out in experiment [1]: Collagen IV, COL4A1 (gene 1282)
Nature of the experiment: BSK_MyoF_CollagenIV: BioMAP Diversity Plus: MyoF Assay for Collagen IV Biomarker Activity (AID 2284247). Particulars: primary human lung fibroblasts. The method, boiled down:
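Collagen IV quantified by ELISA in human lung fibroblast cultures 24 h after chemical treatment, with DMSO as baseline. Parallel SRB staining (0.1% SRB after TCA fixation, 560 nm) flags overt cytotoxicity.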

Read-out in experiment [2]: Monokine induced gamma interferon (MIG), CXCL9 (gene 4283)
Nature of the experiment: BSK_KF3CT_MIG: BioMAP Diversity Plus: KF3CT Assay for Monokine induced gamma interferon (MIG) Biomarker Activity (AID 2284248). Particulars: primary human keratinocytes with fibroblasts. In outline: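 Human keratinocyte–foreskin fibroblast co-culture; MIG measured by ELISA 24 h after chemical dosing, fitted upward versus DMSO. Cytotoxicity was assessed in parallel cultures by SRB total-protein staining read at 560 nm.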

Read-out in experiment [3]: Vascular cell adhesion molecule 1 (VCAM1), VCAM1 (gene 7412)
The experiment is described as follows: BSK_BF4T_VCAM1: BioMAP Diversity Plus: BF4T Assay for Vascular cell adhesion molecule 1 (VCAM1) Biomarker Activity (AID 2284249). The note with it: primary human bronchial epithelial cells with fibroblasts. The method, boiled down:
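Cell-surface VCAM-1 quantified by ELISA after 24 h chemical exposure of human bronchial epithelial/dermal fibroblast co-cultures, with SRB staining in parallel wells for cytotoxicity; DMSO baseline, positive-direction fitting.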

Read-out in experiment [4]: Collagen I, COL1A1 (gene 1277)
Nature of the experiment: BSK_hDFCGF_CollagenI: BioMAP Diversity Plus: hDFCGF Assay for Collagen I Biomarker Activity (AID 2284250). Particulars: primary human foreskin fibroblasts. In outline: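 Collagen I quantified by ELISA 24 h after chemical dosing of human dermal fibroblast primary cells, with parallel SRB staining (0.1%, TCA-fixed, 560 nm) for overt cytotoxicity.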

Read-out in experiment [5]: Interferon-inducible T-cell alpha chemoattractant (ITAC), CXCL11 (gene 6373)
Nature of the experiment: BSK_hDFCGF_ITAC: BioMAP Diversity Plus: hDFCGF Assay for Interferon-inducible T-cell alpha chemoattractant (ITAC) Biomarker Activity (AID 2284251). Particulars: primary human foreskin fibroblasts. The method, boiled down:
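I-TAC levels were read by ELISA on human dermal foreskin fibroblast primary cultures 24 h after dosing, analysed against DMSO in the positive direction. Cytotoxicity was assessed alongside by sulforhodamine B total-protein staining.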

Read-out in experiment [6]: Plasminogen activator inhibitor-1 (PAI1), SERPINE1 (gene 5054)
Nature of the experiment: BSK_KF3CT_PAI1: BioMAP Diversity Plus: KF3CT Assay for Plasminogen activator inhibitor-1 (PAI1) Biomarker Activity (AID 2284252). Particulars: primary human keratinocytes with fibroblasts. The method, boiled down:
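PAI-1 levels quantified by ELISA after 24 h compound exposure of primary human skin keratinocytes co-cultured with fibroblasts. Activity is the gain relative to DMSO; cytotoxicity tracked in parallel cultures via SRB staining.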

Read-out in experiment [7]: Monocyte Chemoattractant Protein-1 (MCP1), CCL2 (gene 6347)
Nature of the experiment: BSK_IMphg_MCP1: BioMAP Diversity Plus: IMphg Assay for Monocyte Chemoattractant Protein-1 (MCP1) Biomarker Activity (AID 2284253). The note with it: primary human endothelial cells with macrophages. The method, boiled down:
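ELISA readout of MCP-1 at 24 hours in IMphg co-cultures of venular endothelial cells and macrophages, normalised to DMSO; parallel cultures stained with sulforhodamine B for overt cytotoxicity.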

Read-out in experiment [8]: Interleukin-8 (IL8), CXCL8 (gene 3576)
Nature of the experiment: BSK_KF3CT_IL8: BioMAP Diversity Plus: KF3CT Assay for Interleukin-8 (IL8) Biomarker Activity (AID 2284254). The note with it: primary human keratinocytes with fibroblasts. In outline:
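Human keratinocyte/foreskin fibroblast co-culture dosed 24 h; IL-8 measured by ELISA relative to DMSO. Parallel cultures stained with SRB for total protein to flag cytotoxicity.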

Read-out in experiment [9]: Macrophage Inflammatory Protein-1 Alpha (MIP1a), CCL3 (gene 6348)
The experiment is described as follows: BSK_IMphg_MIP1a: BioMAP Diversity Plus: IMphg Assay for Macrophage Inflammatory Protein-1 Alpha (MIP1a) Biomarker Activity (AID 2284255). Particulars: primary human endothelial cells with macrophages. In outline:
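MIP-1a protein levels were quantified by ELISA after 24 h treatment of human endothelial cell–macrophage co-cultures, compared with DMSO. Parallel cultures were fixed with TCA and stained with 0.1% SRB to gauge overt cytotoxicity.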

Read-out in experiment [10]: Plasminogen activator inhibitor-1 (PAI1), SERPINE1 (gene 5054)
Nature of the experiment: BSK_MyoF_PAI1: BioMAP Diversity Plus: MyoF Assay for Plasminogen activator inhibitor-1 (PAI1) Biomarker Activity (AID 2284256). Particulars: primary human lung fibroblasts. The method, boiled down:
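Primary human lung fibroblasts treated with chemical for 24 h; PAI-1 levels quantified by ELISA relative to DMSO. Cytotoxicity was assessed in parallel cultures by SRB total-protein staining (0.1% SRB after 10% TCA fixation, 560 nm).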

Read-out in another experiment: CD69, CD69 (gene 969)
The experiment is described as follows: BSK_IMphg_CD69: BioMAP Diversity Plus: IMphg Assay for CD69 Biomarker Activity (AID 2284257). Particulars: primary human endothelial cells with macrophages. The method, boiled down:
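Readout is ELISA for CD69 in primary human venular endothelial cell/macrophage co-culture, taken at 24 h post-dosing. SRB staining of parallel cultures gauged overt cytotoxicity; signal increase versus DMSO defined activity.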

Read-out in experiment [11]: Eotaxin 3, CCL26 (gene 10344)
The experiment is described as follows: BSK_BF4T_Eotaxin3: BioMAP Diversity Plus: BF4T Assay for Eotaxin 3 Biomarker Activity (AID 2284258). The note with it: primary human bronchial epithelial cells with fibroblasts. In outline:
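ELISA measurement of Eotaxin-3 after 24 h chemical exposure in a bronchial epithelial/dermal fibroblast co-culture, with DMSO as baseline. Parallel SRB staining (0.1% SRB after 10% TCA fixation, 560 nm) flagged overt cytotoxicity.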

Read-out in experiment [12]: Monocyte Chemoattractant Protein-1 (MCP1), CCL2 (gene 6347)
Nature of the experiment: BSK_BF4T_MCP1: BioMAP Diversity Plus: BF4T Assay for Monocyte Chemoattractant Protein-1 (MCP1) Biomarker Activity (AID 2284259). Particulars: primary human bronchial epithelial cells with fibroblasts. The method, boiled down:
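MCP-1 ELISA readout taken 24 h after dosing in the BF4T system (bronchial epithelial cells plus dermal fibroblasts). Parallel SRB total-protein staining flagged cytotoxicity; DMSO served as baseline, positive fitting direction.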

Read-out in experiment [13]: Intercellular Adhesion Molecule 1 (ICAM1), ICAM1 (gene 3383)
The experiment is described as follows: BSK_BF4T_ICAM1: BioMAP Diversity Plus: BF4T Assay for Intercellular Adhesion Molecule 1 (ICAM1) Biomarker Activity (AID 2284260). The note with it: primary human bronchial epithelial cells with fibroblasts. In outline: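 ICAM-1 levels measured by ELISA after 24 h chemical treatment of bronchial epithelial cell/dermal fibroblast co-cultures, read against DMSO baseline. Overt cytotoxicity checked in parallel cultures by sulforhodamine B staining.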

Read-out in experiment [14]: Interleukin-8 (IL8), CXCL8 (gene 3576)
The experiment is described as follows: BSK_MyoF_IL8: BioMAP Diversity Plus: MyoF Assay for Interleukin-8 (IL8) Biomarker Activity (AID 2284261). Particulars: primary human lung fibroblasts. In outline: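 Human lung fibroblast (MyoF system) cultures dosed for 24 h, then IL-8 measured by ELISA. Response taken relative to DMSO; parallel SRB total-protein staining for cytotoxicity.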

Read-out in the next experiment: CD90, THY1 (gene 7070)
Nature of the experiment: BSK_BF4T_CD90: BioMAP Diversity Plus: BF4T Assay for CD90 Biomarker Activity (AID 2284262). Particulars: primary human bronchial epithelial cells with fibroblasts. The method, boiled down:
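CD90 levels by ELISA after 24 h treatment of human bronchial epithelial cell/dermal fibroblast cultures, analysed versus DMSO. Overt cytotoxicity checked in parallel cultures by sulforhodamine B staining.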

Read-out in experiment [15]: Interleukin-8 (IL8), CXCL8 (gene 3576)
Nature of the experiment: BSK_BF4T_IL8: BioMAP Diversity Plus: BF4T Assay for Interleukin-8 (IL8) Biomarker Activity (AID 2284263). The note with it: primary human bronchial epithelial cells with fibroblasts. The method, boiled down: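 Human bronchial epithelial cells with dermal fibroblasts co-culture; IL-8 measured by ELISA 24 hours after dosing, fitted vs DMSO. Cytotoxicity tracked in parallel cultures by SRB total-protein staining.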

Read-out in experiment [16]: Interleukin-1 alpha (IL1a), IL1A (gene 3552)
The experiment is described as follows: BSK_BF4T_IL1a: BioMAP Diversity Plus: BF4T Assay for Interleukin-1 alpha (IL1a) Biomarker Activity (AID 2284264). Particulars: primary human bronchial epithelial cells with fibroblasts. In outline:
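ELISA read-out of IL-1α from bronchial epithelial cell/dermal fibroblast co-cultures 24 h after compound addition. Increases scored against DMSO negative control. Cytotoxicity monitored by sulforhodamine B staining of parallel cultures.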

Read-out in a further experiment: Decorin, DCN (gene 1634)
Nature of the experiment: BSK_MyoF_Decorin: BioMAP Diversity Plus: MyoF Assay for Decorin Biomarker Activity (AID 2284265). Particulars: primary human lung fibroblasts. In outline:
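Human lung fibroblast cultures were dosed for 24 h, and decorin was then measured by ELISA. Parallel cultures were stained with sulforhodamine B for total protein as a cytotoxicity check. Gain of signal was fitted relative to DMSO.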

Read-out in the next experiment: KRT18 (gene 3875)
Nature of the experiment: BSK_BF4T_Keratin818: BioMAP Diversity Plus: BF4T Assay for Keratin 818 Biomarker Activity (AID 2284266). Particulars: primary human bronchial epithelial cells with fibroblasts. The method, boiled down:
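Keratin 8/18 levels quantified by ELISA after 24 h chemical treatment of bronchial epithelial cell/dermal fibroblast co-cultures, fitted in positive direction relative to DMSO. Parallel SRB staining tracks overt cytotoxicity.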

Here are results for one compound from PubChem BioAssay (EPA / NIEHS).

“And” between values parts separate entries of the source, which are not always exact repeats. Equal values may be shown once. Where a structure was tested more than once in an assay, its records may differ in their call. The source made the active and inactive calls. The calls were made as follows: active = hit-call score of the fitted dose curve at least 0.9, where 1 is the maximum; inactive = score below 0.9.

As to `CCNS(=O)(=O)C(F)(F)C(F)(F)C(F)(F)C(F)(F)C(F)(F)C(F)(F)C(F)(F)C(F)(F)F`, the concentration at half-maximal activity (AC50) in [1] is 54.7 µM (active) and 7.29 µM (active); in experiment [2], 46 µM (active); in [3], 15.4 µM (active) and 14.3 µM (active); in experiment [4] it was 46.9 µM (active) and 38.3 µM (active); in [5], 24.8 µM (active) and 27.5 µM (active); in experiment [6], 39.7 µM (active) and 39.3 µM (active). For the same compound, the AC50 was 41.4 µM (active) and 36.9 µM (active) in experiment [7]; 35 µM (active) in experiment [9]; 58.4 µM (active) and 51.1 µM (active) in experiment [10]; 38.4 µM (active) and 39.2 µM (active) with CD69, CD69 (gene 969); 7.65 µM (active) and 6.97 µM (active) in experiment [11]; 18.6 µM (active) and 22.6 µM (active) in [12]. Also, the concentration at half-maximal activity (AC50) in [13] is 30 µM (active) and 25 µM (active); in [14] it was 41.5 µM (active) and 45.6 µM (active); in [16] it was 36.5 µM (active) and 44.4 µM (active); in the experiment with Decorin, DCN (gene 1634) it was 40.9 µM (active) and 45.6 µM (active); in the experiment with KRT18 (gene 3875) it was 15.3 µM (active) and 22.5 µM (active). In addition, the outcome in [2] is “inactive”; in experiment [8], “inactive”; in experiment [9] it was “inactive”; in the experiment with CD90, THY1 (gene 7070) it was “inactive”; in experiment [15] it was “inactive”.

For orientation: AC50 means the concentration at which the activity in the assay is half-maximal.
